Assay outcomes: PubChem BioAssay, Broad Institute
Only a sample is shown.
aSyn UTR act: Activators via SNCA 5'UTR binding, MLPCN; activity score, % (tested at 7.5 µM), hits read low; alpha-synuclein 5'UTR reporter, activators screen; 300,000 compounds, 7.1% hits; in the data active = activity score below about -60%
The depositor's hits bear a star.

SMILES	aSyn UTR act
COc1ccc(Nc2nc(N)nc(CSC(=S)N3CCOCC3)n2)cc1	-87*
COc1ccc(-c2cc(C(=O)Nc3cc(Br)ccc3O)no2)cc1	-107*
COc1ccc(C(=O)CSc2nccn2C)c(OC)c1	-80*
Cc1cc(=O)[nH]c(S/C=C/c2ccccc2)n1	-78*
O=c1c2ccccc2ncn1-c1ccc2c(c1)OCCO2	-111*
Cc1cc(NC(=O)c2ccccc2)sc1C	-142*
Cc1ccccc1C(=O)NC1CCCCCCC1	-148*
Cc1cc(C(=O)Nc2sc3c(c2C#N)CCCC3)no1	-81*
Cc1ccc(-c2noc(CSc3nc(N)cc(N)n3)n2)cc1	-191*
N#Cc1c(NC(=O)CSc2ncn[nH]2)sc2c1CCCCC2	82
Cc1cccc(-n2[nH]c3c4c(ccc3c2=O)C(=O)c2ccccc2C4=O)c1	-62*
Cc1c(C(=O)NCC(C)C)sc2nc(-c3ccc(F)cc3)cn12	-128*
COc1ccccc1C1C=C(c2ccccc2)Nc2nnnn21 (stereo not drawn)	-84*
Cc1nc2cc(NC(=O)N3c4ccccc4CC3C)ccc2o1 (stereo not drawn)	-104*
CN(C(=O)COC(=O)c1c2c(nc3ccccc13)/C(=C/c1cccc([N+](=O)[O-])c1)CCC2)C1CCS(=O)(=O)C1 (stereo not drawn)	72
O=C(Nc1ccc2c(c1)OCCO2)c1ccccn1	88
COc1cc(/C=N/Nc2nncc3ccccc23)cc(OC)c1OC	-108*
Nc1ccc(S(=O)(=O)Nc2nccc(/C=C/c3ccc(Cl)cc3Cl)n2)cc1	-67*
Cc1csc(NC(=O)COc2ccc3c(C)cc(=O)oc3c2)n1	-62*
Cc1[nH]c2ccccc2c1N=Nc1ccccc1F	-122*
CC(C)c1ccc(OCc2nc(-c3ccccn3)no2)c(Br)c1	-67*
Cc1ccccc1Nc1nc(-c2sc(NC(=O)c3cccc(Cl)c3)nc2C)cs1	-145*
CCc1sc(C(=O)Nc2nc(C)cs2)cc1C	-82*
COC(=O)c1cc(=O)n(Cc2ccc3c(c2)OCO3)c(=Nc2ccc(F)c(Cl)c2)s1	-66*
O=C(c1cccs1)c1no[n+]([O-])c1C(=O)c1cccs1	63
SMILES	aSyn UTR act
Cc1ccc2c(c1)COc1c3ccc(C(=O)NCC4CC4)cc3nn1-2	-177*
C/C(=N\N=C(/C)c1cccc(N)c1)c1cccc(N)c1	-111*
CC(C)c1ccc(C(=O)NN2C(=O)C3CCCCC3C2=O)cc1 (stereo not drawn)	-85*
Cc1cc(C)c2c(N)c(C(=O)Nc3ccccc3F)sc2n1	-157*
O=C(/C=C/c1nc2ccccc2s1)N1CCCCCC1	-107*
CCOC(=O)c1c(NC(=O)CSc2nc3ccccc3[nH]2)sc2c1CC(C)(C)NC2(C)C	-101*
CCCCN1C(=O)/C(=C/C=C2\SCCN2C)SC1=S	-121*
Cc1cc(NC(=O)c2noc3c2CCCCC3)nn1Cc1ccc(Cl)cc1	-71*
COc1ccc(NC(=O)Nc2ccc(Br)cn2)cc1OC	-69*
Cc1ccc(-c2csc(NC(=O)c3ccc(F)cc3)c2C(=O)O)cc1	-105*
COc1cccc(NC(=O)CCC(=O)Nc2ccc3nc(N4CCOCC4)cc(C)c3c2)c1	-149*
COc1ccc(-c2cc(C(F)(F)F)nc(S(C)(=O)=O)n2)cc1	-103*
O=[N+]([O-])c1cccc(-c2nnc(-c3ccc4c(c3)OCO4)o2)c1	-78*
CCc1ccc(C(=O)Cn2ncc(Cl)c(Cl)c2=O)cc1	-64*
Cc1nc2ccc(NC(=O)c3cncc(Br)c3)cc2s1	-87*
O=c1cc2[nH]c3ccccc3c(=O)n2nc1-c1ccccc1	-125*
CC(=O)c1cnc2c(-c3ccccc3)cnn2c1C	-68*
COC(=O)c1cn[nH]c1NC(=S)Nc1ccc(Cl)c(Cl)c1	-101*
N#Cc1nc(-c2ccc(Cl)cc2)oc1NCc1ccco1	-108*
CNC(=S)N1CCN(c2nc3ccccc3s2)CC1	-75*
CC(=O)Nc1nc2ccccc2n1CCOc1ccccc1Cl	73
Fc1ccccc1CSc1nnc(-c2ccccc2)o1	-152*
COc1cc(CNc2ccc3[nH]c(=O)[nH]c3c2)ccc1OCc1ccc(C)cc1	-118*
O=C(COC(=O)c1cccs1)c1ccc2ccccc2c1	-121*
O=C1OC(c2ccccc2)=N/C1=C\N1CCCCC1	-152*
COc1cccc(-c2nnc(-c3ccc(C(F)(F)F)cc3)o2)c1	-145*
C/C(NC(=O)c1ccccc1F)=C1\C(=O)C[C@@H]2[C@H]1C2(C)C	-174*
O=c1c2ccccc2c(C=Nc2cccc(O)c2)c(O)n1-c1ccc2c(c1)OCO2	-151*
Cc1cc(C)nc(SCc2csc(-c3ccccc3)n2)n1	-91*
